Results filed as inconclusive are left out. A number with no mark means an inactive call. Activity calls are given as the source filed them. Calls come from the whole dose curve; as a rule, active = well fitted curve in the direction sought with a large enough effect; inconclusive = small, poorly fitted or top-dose-only effect, or another doubt; inactive = no such curve, though single readings can be large; an effect the other way counts as inactive or inconclusive.
Note: nearly all actives have a fitted effect of over 70% in size.

Luciferin 4-monooxygenase (Photinus pyralis), sequence (P08659 whole entry, looked up): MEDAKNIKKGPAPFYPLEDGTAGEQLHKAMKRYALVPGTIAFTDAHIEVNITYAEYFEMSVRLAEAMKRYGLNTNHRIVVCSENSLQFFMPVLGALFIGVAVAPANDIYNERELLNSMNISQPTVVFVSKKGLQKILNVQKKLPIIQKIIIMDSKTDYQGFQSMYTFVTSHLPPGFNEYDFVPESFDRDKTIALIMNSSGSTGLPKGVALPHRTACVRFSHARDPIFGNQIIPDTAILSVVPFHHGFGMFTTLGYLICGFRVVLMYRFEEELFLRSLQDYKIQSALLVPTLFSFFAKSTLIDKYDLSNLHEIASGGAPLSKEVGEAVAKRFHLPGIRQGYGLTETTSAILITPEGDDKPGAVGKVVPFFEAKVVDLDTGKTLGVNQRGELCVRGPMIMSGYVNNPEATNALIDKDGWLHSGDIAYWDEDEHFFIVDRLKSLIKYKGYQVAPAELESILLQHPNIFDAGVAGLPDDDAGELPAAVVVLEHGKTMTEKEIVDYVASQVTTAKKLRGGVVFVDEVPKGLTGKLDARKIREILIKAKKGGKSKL

The target in one test is Luciferin 4-monooxygenase (Photinus pyralis) (UniProt P08659). Put plainly: Biochemical firefly luciferase enzyme assay for NPC (AID 624030).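 Note: purified P. pyralis luciferase at 10 nM with luciferin and ATP substrate; 0% = DMSO and -100% = full luciferase inhibition by PTC124 control.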 Particulars: purified P. pyralis luciferase, luminescence, 5 min; series mostly up to 58.6 µM; activity change, negative = inhibition: at the top concentration. In outline:
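Direct inhibition of firefly luciferase enzyme (10 nM final, 50 mM Tris Acetate) assessed by luminescence within 5 minutes. Percent activity scaled between DMSO and PTC124 positive control, with concentration-effect curves classified by fit quality and response.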
Turning to `NC(=O)CC[C@@H]1NC(=O)[C@H](Cc2ccccc2)NC(=O)[C@H](Cc2ccc(O)cc2)NC(=O)[C@@H](N)CSSC[C@@H](C(=O)N2CCC[C@H]2C(=O)N[C@@H](CCCN=C(N)N)C(=O)NCC(N)=O)NC(=O)[C@H](CC(N)=O)NC1=O`, the “activity change, negative = inhibition” value is 1.6%.

With `CC(=O)NCCCS(=O)(=O)O`, the “activity change, negative = inhibition” value was -2.01%. Turning to `N=C(N)c1ccc(/C=C/c2ccc(C(=N)N)cc2O)cc1`, the “activity change, negative = inhibition” value is 10.1%. As to `COc1ccc(C[C@H](C)NC[C@@H](O)c2ccc(O)c(NC=O)c2)cc1`, the “activity change, negative = inhibition” value was 2.61%. For the compound `CN1c2c(nc(N)[nH]c2=O)NCC1CNc1ccc(C(=O)NC(CCC(=O)O)C(=O)O)cc1` (stereo unspecified), the “activity change, negative = inhibition” value is -0.0942%. Still for that read-out and setting: then `C=CC[C@@H]1/C=C(\C)C[C@H](C)C[C@H](OC)[C@H]2O[C@@](O)(C(=O)C(=O)N3CCCC[C@H]3C(=O)O[C@H](/C(C)=C/[C@@H]3CC[C@@H](O)[C@H](OC)C3)[C@H](C)[C@@H](O)CC1=O)[C@H](C)C[C@@H]2OC`, with -1.17%; and `Cn1c(=O)c2c(ncn2CCOC(=O)C(C)(C)Oc2ccc(Cl)cc2)n(C)c1=O`, with 0.678%. For `O=P(O)(O)OC[C@H](O)CO`, the “activity change, negative = inhibition” value is 3.03%. As to `O=P(O)(O)CP(=O)(O)O`, the “activity change, negative = inhibition” value is 3.24%. Still for that read-out and setting: then `CCN(CC)C(=S)S`, with -7.57%. Consider `COC(=O)CCC[N+](C)(C)C`, for which the “activity change, negative = inhibition” value is -3.66%. On to `CC(=O)N[C@@H](C=O)[C@@H](O)[C@H](O)[C@H](O)CO`, for which the Potency result was “inactive”. In the case of `CS(=O)(=O)c1ccc([C@@H](O)[C@@H](COC(=O)CN)NC(=O)C(Cl)Cl)cc1`, the “activity change, negative = inhibition” value was 2%.

`FC(F)OC(Cl)C(F)(F)F` (stereo unspecified): the “activity change, negative = inhibition” value was -5.46%. Still for that read-out and setting: then `CC1C(=O)CC2C3(C)CCC2(C(C)C(=O)O)C(=O)C13` (stereo unspecified), with -2.45%; and `CCCCCCCCCCCCCC(=O)OCC(COP(=O)([O-])OCC[N+](C)(C)C)OC(=O)CCCCCCCCCCCCC` (stereo unspecified), with 0.845%; and `Cc1ncc(C[n+]2csc(CCO)c2C)c(N)n1`, with -4.52% [at 24.9 µM]. Turning to `CCN(CC)C(=O)c1cccnc1`, the “activity change, negative = inhibition” value was 0.504%.

For the compound `CCOC(=S)SSC(=S)OCC`, the “activity change, negative = inhibition” value is -14.8%. Same read-out and setting: then `OCC1(CO)COC(C(Cl)(Cl)Cl)OC1`, with 1.17%.

Test system in a further test: not listed separately
Nature of the test: S16 Schwann cell viability assay (CellTiter-Glo assay) (AID 624031).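 Note: native untransfected S16 rat Schwann cells; cellular ATP luminescence as a viability measure; plate controls were DMSO-treated cells for no effect and cell-free wells for full effect.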 The conditions noted are these: S16 rat Schwann cells viability, 24 h; series mostly up to 57.5 µM; activity change, negative = cytotoxicity: at the top concentration. An outline of the steps: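 Concentration-effect curves come from CellTiter-Glo luminescence of S16 rat Schwann cells after 24 h compound exposure. Each reading was normalized to DMSO wells (0%) and wells without cells, and curves were ranked by r2 and response magnitude.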
On the technique in general: In ATP-based viability assays light output follows the ATP content of the culture.
As for `NC(=O)CC[C@@H]1NC(=O)[C@H](Cc2ccccc2)NC(=O)[C@H](Cc2ccc(O)cc2)NC(=O)[C@@H](N)CSSC[C@@H](C(=O)N2CCC[C@H]2C(=O)N[C@@H](CCCN=C(N)N)C(=O)NCC(N)=O)NC(=O)[C@H](CC(N)=O)NC1=O`, the “activity change, negative = cytotoxicity” value is -0.976%. On the same count and under the same terms, in the case of `CC(=O)NCCCS(=O)(=O)O` it was -3.53%; in that of `N=C(N)c1ccc(/C=C/c2ccc(C(=N)N)cc2O)cc1`, 4.33%. As to `CN1c2c(nc(N)[nH]c2=O)NCC1CNc1ccc(C(=O)NC(CCC(=O)O)C(=O)O)cc1` (stereo unspecified), the “activity change, negative = cytotoxicity” value was 0.135%. On the same count and under the same terms, then `Cn1c(=O)c2c(ncn2CCOC(=O)C(C)(C)Oc2ccc(Cl)cc2)n(C)c1=O`, with -26.7%; and `O=P(O)(O)OC[C@H](O)CO`, with 9.55%; and `O=P(O)(O)CP(=O)(O)O`, with -5.51%.

For `COC(=O)CCC[N+](C)(C)C`, the “activity change, negative = cytotoxicity” value is -1.98%. In the case of `CS(=O)(=O)c1ccc([C@@H](O)[C@@H](COC(=O)CN)NC(=O)C(Cl)Cl)cc1`, the “activity change, negative = cytotoxicity” value was -20.9%. On the same count and under the same terms, then `FC(F)OC(Cl)C(F)(F)F` (stereo unspecified), with -2.7%; and `CC1C(=O)CC2C3(C)CCC2(C(C)C(=O)O)C(=O)C13` (stereo unspecified), with -8.82%; and `CCCCCCCCCCCCCC(=O)OCC(COP(=O)([O-])OCC[N+](C)(C)C)OC(=O)CCCCCCCCCCCCC` (stereo unspecified), with 0.712%. On the same count and under the same terms, in the case of `Cc1ncc(C[n+]2csc(CCO)c2C)c(N)n1` it was 0.233% [at 25.7 µM]. As to `CCN(CC)C(=O)c1cccnc1`, the “activity change, negative = cytotoxicity” value was -15.6%. For the compound `CCOC(=S)SSC(=S)OCC`, the “activity change, negative = cytotoxicity” value is 0%.

As to `OCC1(CO)COC(C(Cl)(Cl)Cl)OC1`, the “activity change, negative = cytotoxicity” value was 10.6%.
